About 79,000 compounds went through this panel and 15% of them were active in at least one assay; those are over-represented in the sample as a whole. Values without a mark were called inactive. The source made the active and inactive calls. Rule as the data show it: active = growth inhibition above about 70%; inactive = the rest.
Columns and labels:
[1] = NCI Yeast Anticancer Drug Screen. Data for the rad50 strain (AID 155);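 also: 0% = growth of vehicle-only cultures of the same strain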; details: S. cerevisiae rad50 strain growth inhibition, stronger effect = higher value; at 50.0 µM unless noted
Procedure, shortened: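 A DNA repair-deficient yeast mutant serves as the test organism; compound-induced growth inhibition is calculated against vehicle-treated cells.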

[2] = NCI Yeast Anticancer Drug Screen. Data for the mec2-1 strain (AID 157); details: S. cerevisiae mec2-1 strain, stronger effect = higher value; at 50.0 µM unless noted
Procedure, shortened: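 Compounds were applied to mec2-1 yeast cells. Their growth was then compared with that of vehicle-treated cultures to give growth inhibition.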

[3] = NCI Yeast Anticancer Drug Screen. Data for the sgs1 mgt1 strain (AID 161);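 also: 0% = growth of cultures given vehicle only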; details: S. cerevisiae sgs1 mgt1 strain, stronger effect = higher value; at 50.0 µM unless noted
Procedure, shortened: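 Yeast cells carrying a defined DNA-repair defect were exposed to test compounds. Growth inhibition was measured relative to vehicle-treated controls.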

[4] = NCI Yeast Anticancer Drug Screen. Data for the cln2 rad14 strain (AID 165);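 also: 0% = growth equal to vehicle treated cultures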; details: S. cerevisiae cln2 rad14 strain, stronger effect = higher value; at 50.0 µM unless noted
Procedure, shortened: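 Strain: cln2 rad14 yeast, altered in cell cycle control and DNA damage repair. Read-out: growth inhibition vs vehicle.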

[5] = NCI Yeast Anticancer Drug Screen. Data for the bub3 strain (AID 167); details: S. cerevisiae bub3 mutant strain, stronger effect = higher value; at 50.0 µM unless noted
Procedure, shortened: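 Inhibition values come from growth of compound-treated mutant yeast normalised to vehicle-treated controls.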

[6] = NCI Yeast Anticancer Drug Screen. Data for the mlh1 rad18 strain (AID 175); details: S. cerevisiae mlh1 rad18 strain growth inhibition, stronger effect = higher value; at 50.0 µM unless noted
Procedure, shortened: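 A repair-deficient yeast strain is exposed to test compound, and growth is scored relative to vehicle-treated controls.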

Compound | growth inhibition [1] [%] | growth inhibition [2] [%] | growth inhibition [3] [%] | growth inhibition [4] [%] | growth inhibition [5] [%] | growth inhibition [6]
Cc1ccc2cc(-c3ccccc3)[nH]c2c1 | -15.3 | -11.2 | -13.6 | -13.4 | -33.6 | -55%
O=S1(=O)OCCOS(=O)(=O)C1C1c2ccccc2-c2ccccc21 | 13.4 | 2.95 | 18.7 | 7.6 | -1.25 | -32.3%
CC(C)CCOB(OCCC(C)C)OCCC(C)C | -25.9 | -40.1 | -6.6 | 2.45 | -26.6 | -23.2%
CC(C)(C1CCC([Si](C2CCCCC2)(C2CCCCC2)C2CCCCC2)CC1)[Si](C1CCCCC1)(C1CCCCC1)C1CCCCC1 (stereo not drawn) | 8 | -0.15 | -14.4 | -7.2 | 3.3 | -1.95%
COc1ccc(/C(C)=C\C(=O)O)cc1 | -1.95 | -3.2 | -9.55 | -43.2 | -40 | 7.15%
[N-]=[N+]=Nc1c(C=O)c(=O)n2c3c(cccc13)CCC2 | 17.2 | 32 | 29.2 | 31.2 | 27.7 | 61%
NC(=S)N/N=C1\CCCc2ccccc21 | 60.8 | 21.2 | 42.3 | 41.9 | 7.15 | 52.8%
C[N+]1(CCN=C=NC2CCCCC2)CCOCC1 | -11.9 | 10.8 | 16.9 | -12.2 | 17.9 | 14.4%
Cc1nc2ccccc2c(=O)n1NC(=O)Cc1ccccc1 | -22.6 | -11.1 | -7.45 | 2.2 | -12.4 | -23.1%
COc1cc2c(cc1C(C)c1ccc(Cl)cc1)OCO2 (stereo not drawn) | 12.8 | -1.55 | -1.6 | 21 | 20.2 | 4.9%
CN(C)CCCNC(=O)N/N=C/c1ccccc1 | 13.9 | -13.8 | -13.8 | -6.3 | -39.7 | -21.1%
Cc1ccc(-c2cc(-c3ccccc3)c(C#N)c(=O)n2C2OC(CO)C(O)C(O)C2O)cc1 (stereo not drawn) | -6.55 | -0.3 | 2.25 | 28.1 | 8.65 | 2.95%
COCCC(=O)OCCC(C)OC (stereo not drawn) | 21.6 | -4.1 | 3.65 | 1.95 | -42.2 | -11.2%
O=C1OC(=O)C2C(Cl)C(Cl)C12 (stereo not drawn) | -5.1 | -7.2 | 2.7 | -37.6 | -15.8 | 3.4%
COc1ccc(-n2c(N)c(C#N)[nH]c2=O)cc1 | -8.7 | -36.1 | -14 | -11.8 | 6.05 | -21.3%
CCOC(=O)c1ccc(NC(=O)Nc2ccc(F)cc2)cc1 | 3.5 | -0.5 | 1 | 12.5 | 32.5 | 5.55%
Nc1ccc(S(=O)(=O)CCS(=O)(=O)c2ccc(N)cc2)cc1 | 5.65 | -4.5 | 0.55 | -25.1 | 4.45 | 0.8%
COc1ccc(/C(=N/N)C(C)(C)C)cc1 | 5.8 | -2.8 | -7.95 | -15.8 | -1.6 | -1.9%
Cc1nc(-c2ccc(Cl)cc2)cn2c1nc1ccccc12 | -5.5 | -0.1 | 8.2 | -15.1 | 47.5 | -10.3%
S=C(c1ccccc1)c1cccc2ccccc12 | 57 | 15.1 | 58 | 2.8 | -3.55 | 36.9%
CNC(=O)NCCCCC(NC(=O)OCc1ccccc1)C(=O)OCc1ccccc1 (stereo not drawn) | 3.15 | -14 | -37.2 | -3.5 | 1.15 | -24.1%
O=c1[nH]c2nc3ccccc3c(=O)n2nc1Cc1ccccc1 | -15.7 | -19.6 | -8.6 | -2.05 | -13.3 | 0.7%

Compound | growth inhibition [1] [%] | growth inhibition [2] [%] | growth inhibition [3] [%] | growth inhibition [4] [%] | growth inhibition [5] [%] | growth inhibition [6]
Cc1ccc(S(=O)(=O)N/N=C(/c2nc3ccc([N+](=O)[O-])cc3[nH]c2=O)C(O)c2ccc(C(O)/C(=N\NS(=O)(=O)c3ccc(C)cc3)c3nc4ccc([N+](=O)[O-])cc4[nH]c3=O)cc2)cc1 (stereo not drawn) | -16.6 | -27.6 | -26.2 | 0.6 | -32.7 | -10.3%
Cc1cc(C)cc(N(C2=NCCS2)C2=NCCS2)c1 | 5 | -4.55 | -2.35 | 0.45 | 21.9 | 4.9%
O=C(O)c1cccc(OCCO)c1 | -10 | -11.2 | -35.8 | -26.4 | -17.9 | -29.9%
CN(CCNC(=O)C1CCCCC1C(=O)O)c1ccccc1 (stereo not drawn) | 5 | 22.3 | 1 | 0.15 | 13.6 | -10.2%
COC(=O)C(Br)C(Br)c1cc(OC)c(OC)c(OC)c1 (stereo not drawn) | 48.2 | 9.6 | 2.3 | 40 | 10.4 | 14.2%
CC12CC(=O)OC1(C)C1CCC2C1 (stereo not drawn) | 9.25 | 10.3 | -5.25 | -10.7 | -10.2 | 9.05%
O=C1CCCC(=O)N1n1c(Cc2ccc(Cl)cc2)n[nH]c1=O | -31.6 | -11.8 | 1.3 | 7.5 | -19.6 | -1.5%
CCCC(=O)NC1CCc2cc(OC)c(OC)c(OC)c2-c2ccc(OC)c(=O)cc21 (stereo not drawn) | 27.4 | -40.5 | 23.1 | -0.9 | 3.45 | 3.2%
ClN(Cl)c1nc(-c2ccccc2)nc(N(Cl)Cl)n1 | 18.1 | 29.6 | 34.9 | -38.1 | 32.5 | 31.5%
Cc1ccc(C(N)=O)cc1N=NN(C)C | -25.8 | -39.4 | -56.9 | 1.55 | -16.6 | -24.4%
CCOC(=O)CSc1nc(-c2ccccc2)c(C#N)c(=O)[nH]1 | 3.05 | 1.2 | -5.4 | 13.2 | 2.6 | -61%
CCOC(=O)N/N=C/c1ccccc1C | -9.05 | -3.15 | -6.9 | 25.2 | -3.5 | -15.4%
Clc1cccc(NC2=NCCN=C(Nc3cccc(Cl)c3Cl)SS2)c1Cl | 8.6 | -17.5 | -0.75 | 5.85 | 3.75 | 6.55%
CC1(C)OC(CCl)C2OC(C)(C)OC(CCl)C2O1 (stereo not drawn) | 11.1 | 9.3 | -7.35 | 3.85 | -4.95 | 2.75%
COC(=O)C(CCC1(C)OCCO1)C(C)=O (stereo not drawn) | -10.4 | -0.85 | -9 | 7.65 | -1.55 | -13%
COCCOC(=O)COc1ccccc1 | 22.1 | 23 | 16.2 | 3.5 | -8 | -1.15%
N#Cc1c[nH]c(=O)[nH]c1=O | -25.3 | -25.4 | -13.4 | 2.15 | 1.85 | -45.6%
CC(C)CCCC(C)C1CCC2C3CC4OC45CC(O)CCC5(C)C3CCC12C (stereo not drawn) | 42.4 | 18.1 | 47.7 | 7.3 | -1.1 | 29.4%
C1CCC2=NCCCN2CC1 | -13.8 | -23 | 10.6 | -4.8 | 11.8 | -1%
C#CCOCC(CCl)OC(=O)Nc1ccccc1 (stereo not drawn) | 14.7 | 47.1 | 11.6 | 11.8 | 14.7 | 84.4% (active)
C=CCC1(CN(C)C)CC/C(=C\c2cc(OC)c(OC)c(OC)c2)C1=O (stereo not drawn) | -8.7 | -3.15 | -26 | -4.65 | -9.85 | 20.2%
